Results reported in PubChem BioAssay AID1851 (National Center for Advancing Translational Sciences (NCATS), 2009).
Out of some 16,000 compounds screened, about 4,000 (25%) were called active. About 26% were inconclusive and are not listed. A selection follows. A number with no mark means an inactive call. Calls come from the whole dose curve; as a rule, active = well fitted curve in the direction sought with a large enough effect; inconclusive = small, poorly fitted or top-dose-only effect, or effect the other way; inactive = no such curve, though single readings can be large or run the other way.

Biological target: Cytochrome P450 2C9 (Homo sapiens) (UniProt P11712)
Assay: Cytochrome panel assay with activity outcomes
Settings: recombinant CYP, pro-luciferin dealkylation, luminescence, p450-cyp2c9; series mostly up to 57.1 µM; activity, negative = inhibition: at the top concentration
% is set by controls: 0 for no effect and ±100 for the full control effect.

Chain of Cytochrome P450 2C9 (Homo sapiens) (P11712 whole entry, looked up): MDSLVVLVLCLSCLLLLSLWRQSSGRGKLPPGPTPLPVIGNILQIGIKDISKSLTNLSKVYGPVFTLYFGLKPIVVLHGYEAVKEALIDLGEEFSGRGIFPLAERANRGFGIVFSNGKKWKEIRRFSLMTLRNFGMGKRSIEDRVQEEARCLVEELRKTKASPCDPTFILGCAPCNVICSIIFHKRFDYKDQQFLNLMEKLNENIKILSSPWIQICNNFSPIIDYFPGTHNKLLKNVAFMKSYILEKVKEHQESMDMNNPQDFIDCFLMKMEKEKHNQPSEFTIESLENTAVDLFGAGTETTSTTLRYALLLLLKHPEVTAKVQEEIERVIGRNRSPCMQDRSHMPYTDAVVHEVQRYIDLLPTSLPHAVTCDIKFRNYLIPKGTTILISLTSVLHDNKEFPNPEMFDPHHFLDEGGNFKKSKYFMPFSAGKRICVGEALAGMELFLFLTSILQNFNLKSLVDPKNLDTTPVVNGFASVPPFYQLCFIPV

Compound | activity, negative = inhibition | AC50
N#Cc1cccc(-c2cc(NCc3cccnc3)ncn2)c1 | -26.2% [at 2.29 µM] | 
CN(C)C(=O)c1ccc(-c2nc(NCc3ccccc3)c3ccccc3n2)cc1 | -4.46% [at 2.29 µM] | 
N#Cc1cccc(NC(=O)N2CC[C@@]3(CCCNC3)C2)c1 | -22.5% | 
CCCCCCCCCCCCCCCCCCc1ccc(C(=O)/C=C\C(=O)O)cc1 | -7.99% | 
O=c1c(-c2cc(F)cc(F)c2)nc2cnc(N3CCOCC3)nc2n1-c1ccccc1 | -13.9% | 
COCCn1c(=O)c(-c2ccccc2)nc2cnc(Oc3cccc(Cl)c3)nc21 |  | 0.501 µM (active)
COC(=O)c1ccccc1NS(=O)(=O)c1ccc2c3c(cccc13)C(=O)N2 |  | 0.178 µM (active)
O=C(Cc1ccccc1I)Nc1ccccc1 |  | 25.1 µM (active)
O=C(COc1ccccc1Cl)NC(=S)Nc1cccc(NC(=O)c2ccccc2Cl)c1 |  | 0.794 µM (active)
CC(C)N=C(N)/N=C(\N)Nc1ccc(Cl)cc1 | 13.8% [at 25.6 µM] | 
O=C(Nc1ccccc1[N+](=O)[O-])C1C(c2ccccc2)=C1c1ccccc1 |  | 6.31 µM (active)
C/C(=N/NC(=O)c1ccc(C)s1)c1cccc(NC(=O)COc2ccc(Cl)cc2C)c1 |  | 1.26 µM (active)
CN1/C(=C\C=[N+](C)c2ccccc2)C(C)(C)c2ccccc21 | 1.48% | 
COc1ccc(C(=O)NN)cc1COc1ccc(Br)cc1 |  | 8.91 µM (active)
CN(C)/C(CN1CCOCC1)=C1\N=C(c2ccccc2)OC1=O |  | 17.8 µM (active)
Cc1cccc(CNc2ncncc2-c2ccc(C(=O)N(C)C)cc2)c1 | 2.16% [at 2.29 µM] | 
CCCN1C[C@H](CSC)C[C@H]2c3cccc4[nH]cc(c34)C[C@@H]21 | -5.72% [at 25.6 µM] | 
O=C(/C=C\c1ccc(O)c(O)c1)O[C@@H](Cc1ccc(O)c(O)c1)C(=O)O | -21.8% | 
COc1cc2c3cc1Oc1cc(ccc1O)C[C@@H]1c4c(cc(OC)c(O)c4Oc4ccc(cc4)C[C@H]3[N+](C)(C)CC2)CC[N+]1(C)C | 4.34% [at 11.4 µM] | 
O=C(O)c1ccc(SSc2ccc(C(=O)O)cn2)nc1 |  | 1.58 µM (active)
CNC(=S)NNC(=O)c1sccc1OCc1ccc(C)cc1 | -25.3% | 
CCc1ccc(OCCCC(=O)Nc2ccc(N3CCCCC3)cc2)cc1 | -21.4% | 
O=C(C(Cc1ccccc1)N1C(=O)C2C3CCC(C3)C2C1=O)N1CCCCC1 (configuration not stated) | -7.9% | 

Compound | activity, negative = inhibition | AC50
CC1(C)OC(=O)C(=CNc2cccc(O)c2)C(=O)O1 | 27.7% | 
Nc1nc(SCc2ccccc2[N+](=O)[O-])c2[nH]cnc2n1 | -28.6% [at 11.4 µM] | 
Cn1cc(-c2nc3cnc(N4CCNCC4)nc3n(C3CC3)c2=O)c2ccccc21 |  | 3.98 µM (active)
CC1(C)NC(=O)N(c2ccc([N+](=O)[O-])c(C(F)(F)F)c2)C1=O | -28.7% [at 25.6 µM] | 
O=C(c1ccccc1)c1c[nH]c(C(=O)NCCCN2CCOCC2)c1 | 16.5% | 
N#C/C(=C\c1ccc(Oc2ccc(C(F)(F)F)cc2[N+](=O)[O-])cc1)c1nc2ccccc2[nH]1 |  | 3.98 µM (active)
Cc1c(CCO)c(=O)n(-c2ccccc2)n1S(=O)(=O)c1c(Cl)cc(Cl)cc1Cl |  | 5.01 µM (active)
COc1c(O)cc2c(c1O)[C@@H]1O[C@@H](CO)[C@@H](O)[C@@H](O)[C@@H]1OC2=O | -0.188% [at 25.6 µM] | 
CCOCC(=O)Nc1c(C(=O)Nc2ccccc2OC)oc2ccccc12 | -15.3% | 
Clc1ccc(C2=C3CCCCn4c(-c5ccccc5)c[n+](c43)C2)cc1 | -19.6% | 
COc1ccc(C[N+](C)(C)N)cc1OC | 13.9% [at 11.4 µM] | 
Clc1ccc(C(c2nnnn2C2CCCC2)N2CCN(Cc3ccncc3)CC2)cc1 (configuration not stated) |  | 1.12 µM (active)
Cc1nc2c(C(=O)NCc3ccc4c(c3)OCO4)c[nH]n2c(=O)c1Cc1ccccc1F |  | 0.501 µM (active)
CC(C)Oc1cccc(C(=O)NC(=S)N2CCN(c3ccc(C(F)(F)F)cc3[N+](=O)[O-])CC2)c1 |  | 3.16 µM (active)
COc1ccc(Cc2nnc(NC(=O)c3ccco3)s2)cc1 |  | 2.82 µM (active)
CC1=c2c(oc3cc(O)c(Nc4c(C)cc(O)cc4O)c(C)c23)=CC(=O)C1=Nc1c(C)cc(O)cc1O |  | 3.16 µM (active)
CO[C@@H](NC(N)=O)C(=O)O | 25.8% [at 11.4 µM] | 
CCCc1nnc(SCC(=O)O)n1/N=C/c1ccc2c(c1)OCO2 | -24.4% | 
OC[C@@H]1NC[C@@H](O)[C@H]1O | 27.3% | 
COc1cc(C(=O)Nc2ccc3c(c2)OCCO3)c(-n2cnnn2)cc1OC | -8.95% | 
CCC1CCCCN1Cc1cc(OC)c(O)c([N+](=O)[O-])c1 (configuration not stated) | -0.234% | 
COc1ccc2[nH]cc(CCNc3cc(-c4cccnc4)ncn3)c2c1 | -3.3% [at 2.29 µM] | 
CC(C)n1c(N2CCN(C(=O)Nc3ccccc3)CC2)nc2ccccc21 |  | 6.31 µM (active)

Compound | activity, negative = inhibition | AC50
NC1(C(=O)O)CC(C(=O)O)C1 (configuration not stated) | -10.1% | 
COc1ccc(/C=N/NC(=O)c2cc(-c3ccc(C)cc3C)nc3ccccc23)cc1COC(C)=O |  | 0.794 µM (active)
CC(=O)NCCNc1ccnc(-c2ccccc2C)n1 | 7.25% [at 2.29 µM] | 
CCC(=O)c1ccc(OCC(O)CN2CCCCC2)cc1 (configuration not stated) | 0.273% | 
CS(=O)(=O)Nc1cccc(-c2nc(Nc3ccccc3)c3ccccc3n2)c1 | -28.2% [at 2.29 µM] | 
CCOC(=O)c1ccc(Nc2nc(=O)c3cccnc3s2)cc1 |  | 7.94 µM (active)
COC(=O)N1CCC2(CC1)CN(c1ccccc1)C2 | -14% | 
CC(C)c1ccc(Cn2ccc3c4c(N)nc(NC5CC5)nc4ccc32)cc1 | -0.13% | 
COc1cccc(C2=NOC(C(=O)NCc3ccccn3)C2)c1 (configuration not stated) | 14.7% | 
Cc1cccc(CNc2ncncc2-c2ccccc2Cl)c1 | 7.19% [at 2.29 µM] | 
O=C(c1ccc(F)cc1)C1CCN(C(=S)Nc2ccccc2)CC1 |  | 8.91 µM (active)
CCN(CC)C[C@@H](O)CN1CCCCc2nc(C)c(C)cc21 | -1.31% [at 11.4 µM] | 
COC(=O)[C@@H]1O[C@@H](SCCN)[C@@H](O)[C@H](O)[C@H]1O | 15% [at 11.4 µM] | 
COc1cccc(Cn2c(=O)cnc3cnc(Oc4cccc(Cl)c4)nc32)c1 |  | 3.98 µM (active)
COc1ccccc1CNc1cc(-c2cccc(C#N)c2)ncn1 | 8.28% [at 2.29 µM] | 
COc1ccccc1CN1CCC2(CC1)CCN(C(=O)c1cccn1C)CC2 | 8.97% | 
CC1CCC(=NNC(=O)Cc2ccccc2)CC1 (configuration not stated) | -15.6% | 
O=c1c(-c2ccccc2)nc2cnc(N3CCNCC3)nc2n1Cc1ccc(F)cc1 |  | 10 µM (active)
COC(=O)CSc1cc(C(F)(F)F)nc(-c2ccccn2)n1 | -26% | 
Cc1cc(C)c(O)c(Cc2cccc(Cc3cc(C)cc(C)c3O)c2O)c1 | 11.7% [at 11.4 µM] | 
CCCCc1nc(SCC(=O)Nc2ncccn2)n[nH]1 | -1.7% | 
Cc1noc(C)c1-c1cc(NC2CC2)ncn1 | -1.99% [at 2.29 µM] | 
COCC(=O)N1CCC[C@@]2(CCN(C(=O)Nc3cccc(F)c3)C2)C1 | 3.07% | 

Compound | activity, negative = inhibition | AC50
CC1(C)C2([N+](=O)[O-])CN3CC1([N+](=O)[O-])CN(C2)C3c1ccccc1 (configuration not stated) | -20.9% | 
CCNc1ncc2nc(CCc3ccccc3)c(=O)n(-c3ccccc3)c2n1 |  | 12.6 µM (active)
CC(=O)N[C@@H](Cc1c[nH]c2ccccc12)C(=O)OCc1cc(C(F)(F)F)cc(C(F)(F)F)c1 | 2.21% | 
CCOc1ccc(C(=O)Nc2cccc(-c3cc4ccccc4oc3=O)c2)cc1[N+](=O)[O-] |  | 1.41 µM (active)
O=C(Nc1ccc(Cl)c(Cl)c1)N1CCC(N2CCCCC2)CC1 | -11.4% | 
CN1CCc2cc(Cl)c(O)cc2[C@@H](c2ccccc2)C1 | 18.4% | 
COc1ccc(Oc2nc(C)cc(C)c2S(=O)(=O)c2ccc(C)cc2)cc1 |  | 14.1 µM (active)
Cc1noc(C)c1C(=O)N1CCC2(CC1)CCN(c1ccncc1)CC2 |  | 10 µM (active)
C=CCn1c(NCc2ccccc2)nc2ccccc21 | 21.7% | 
O=C(O)Cc1ccc(O)c(O)c1 | -21.4% | 
CN(C)c1ccc(N=Cc2nc(-c3ccccc3)oc2O)cc1 |  | 7.08 µM (active)
O=[N+]([O-])c1cccc(/C=N/Nc2cc(Cl)nc(-c3ccccc3)n2)c1 | -21.3% | 
CC(=O)NCCNc1ncncc1-c1ccccc1CN(C)C | 4.96% [at 2.29 µM] | 
C[C@](O)(C(=O)Nc1ccc(S(=O)(=O)c2ccccc2)cc1)C(F)(F)F | -10.9% | 
c1cncc(-c2ccc3ncnc(NCCN4CCOCC4)c3c2)c1 | 23.6% [at 2.29 µM] | 
CCNc1ncc2nc(-c3ccccc3)c(=O)n(Cc3cccc(OC)c3)c2n1 | -22.8% | 
CN(C)c1ncc2nc(-c3ccccc3)c(=O)n(Cc3ccc(F)cc3)c2n1 | -9.82% | 
COc1ccc(C(=O)N2CCC[C@@]3(CCN(C(=O)NC(C)C)C3)C2)cc1 | -2.78% | 
Cn1c(CC(=O)Nc2ccc(Cl)c(Cl)c2)nnc1SCC(=O)N1CCN(c2ccccc2)CC1 |  | 5.62 µM (active)
CC(C)=NO[C@@H](C)c1cc(-c2c(C)cc(C)cc2C)no1 | -0.976% [at 11.4 µM] | 
Cc1cc(CSc2ccccc2)ccc1NC(=O)COc1ccccc1 | -23.7% | 
Cc1cccc(NC(=O)NNC(=O)c2cc(-c3ccccc3Cl)nc3ccccc23)c1 |  | 1.58 µM (active)
CC1(O)c2ccccc2C(=O)N1CCc1ccccc1F (configuration not stated) |  | 15.8 µM (active)
